{"source": "ChEMBL document CHEMBL3988442", "about": "“University of Dundee, Small-Polar-MMV Screening Library” (2021)", "note": "Screen size: about 48,000 compounds; about 13,000 (27%) showed an effect of 50% or more. The list shows a part of the results.", "data": [{"system": "Wolbachia pipientis", "test": "Anti-Wolbachia Cell-Based Screen", "type": "functional", "design": "scale not given: in the data most compounds retested in dose-response had high values", "conditions": "5 µM", "units": {"Percent Effect": "%"}, "values": [{"smiles": "Cc1cnc(NCCc2c[nH]cn2)nc1-c1ccnn1C", "Percent Effect": -2.604}, {"smiles": "O=C(Nc1cccnc1)[C@H]1CO[C@H]2CCNC[C@H]2C1.O=C(O)C(F)(F)F.O=C(O)C(F)(F)F", "Percent Effect": 99.23}, {"smiles": "Cl.O=C(N[C@H]1CN[C@H]2CCCO[C@H]21)c1ccno1", "Percent Effect": -7.03}, {"smiles": "Cc1nc(N(C)C)nc2c1COCC21CCN(CC2CC2)C1.O=C(O)C(F)(F)F", "note": "(stereo not drawn)", "Percent Effect": 103}, {"smiles": "COc1ccc(C2SCC(=O)Nc3ccsc32)cc1OC", "note": "(stereo not drawn)", "Percent Effect": -3.857}, {"smiles": "CC(C)(C)n1cc(C(=O)NCCCn2ccnc2)c2cccnc21", "Percent Effect": 3.37}, {"smiles": "COc1c(CNCCc2c[nH]c3ccccc23)c(C)nn1C", "Percent Effect": 86.16}, {"smiles": "Cc1nocc1C(=O)N1CCOC2(COCCN(CC3CC3)C2)C1", "note": "(stereo not drawn)", "Percent Effect": 116}, {"smiles": "O=C(O)C(F)(F)F.O=C(O)C(F)(F)F.c1cncc(CO[C@H]2CN(Cc3ccco3)[C@@H]3COC[C@H]23)c1", "Percent Effect": 97.44}, {"smiles": "O=C(C1CCCCC1)N1CCC2(CC1)OCCO2", "Percent Effect": 92.72}, {"smiles": "CC(=O)N1CCOCC2(CCCNC2)C1", "note": "(stereo not drawn)", "Percent Effect": -30.9}, {"smiles": "Fc1cnc(N2CCCC3(CCN(Cc4ccsc4)C3)C2)nc1.O=C(O)C(F)(F)F.O=C(O)C(F)(F)F", "note": "(stereo not drawn)", "Percent Effect": -8.586}, {"smiles": "CN(C)CCN1CCN(Cc2ccco2)Cc2cccnc21.O=C(O)C(F)(F)F.O=C(O)C(F)(F)F.O=C(O)C(F)(F)F", "Percent Effect": 95.25}, {"smiles": "Cc1ccnc(NCCNC(=O)C2CC3(CCNCC3)CN2C)c1", "note": "(stereo not drawn)", "Percent Effect": 2.033}, {"smiles": "COCCN1C[C@@H](C)[C@@]2(COCCN(C(=O)c3ccccn3)C2)C1.O=C(O)C(F)(F)F.O=C(O)C(F)(F)F", "Percent Effect": -2.288}, {"smiles": "COCCN1CCC2(COCc3c(C)nc(N(C)C)nc32)C1", "note": "(stereo not drawn)", "Percent Effect": 5.948}, {"smiles": "Cl.Cl.Cn1ccc(CN2CCOCC23CCNCC3)n1", "Percent Effect": -7.915}, {"smiles": "CCc1noc(CC)c1CC(=O)N1CCN(C(C#N)C(C)C)CC1", "note": "(stereo not drawn)", "Percent Effect": -3.422}, {"smiles": "Cc1ccc(N2CCO[C@H]3CN(Cc4ccccn4)C[C@H]32)nn1.O=C(O)C(F)(F)F.O=C(O)C(F)(F)F.O=C(O)C(F)(F)F", "Percent Effect": -12.44}, {"smiles": "CO[C@H]1CCN(C2CCC2)[C@@H]2CN(Cc3ccncc3)C[C@H]12.O=C(O)C(F)(F)F.O=C(O)C(F)(F)F.O=C(O)C(F)(F)F", "Percent Effect": 1.676}, {"smiles": "Cc1cc(CN2C[C@@H]3COC[C@]3(c3nnc(C)o3)C2)no1", "Percent Effect": 12.18}, {"smiles": "O=C(Cc1cnc(-c2c(Cl)cccc2Cl)s1)N1CCC2(CC1)OCCO2", "Percent Effect": 110.5}, {"smiles": "Cc1cc(C)c(CNc2ncnc3ccccc23)c(=O)[nH]1", "Percent Effect": 14.2}, {"smiles": "Cc1cccc(CN2C[C@@H]3CN(Cc4ccoc4)CCO[C@@H]3C2)n1.O=C(O)C(F)(F)F.O=C(O)C(F)(F)F.O=C(O)C(F)(F)F", "Percent Effect": -28.06}, {"smiles": "COCCNC(=O)C1(c2ccc(C)c(OC)c2)CCCC1", "Percent Effect": -0.08716}, {"smiles": "CC(C)c1cc(CN2CCN(c3cccnc3)CC2)n(C)n1", "Percent Effect": 9.429}, {"smiles": "Cc1nnc([C@H]2CC[C@@H]3[C@@H](CCN3Cc3c(C)noc3C)O2)o1", "Percent Effect": 0.6834}, {"smiles": "NCC1(c2cccc(C(F)(F)F)c2)CC1", "Percent Effect": -45.72}, {"smiles": "C[C@H]1C[C@@H]2CCN(Cc3nccs3)C[C@H]2O1", "Percent Effect": -9.973}, {"smiles": "COc1ncccc1CN1CCC2(CC1)COCCN2C.O=C(O)C(F)(F)F.O=C(O)C(F)(F)F", "Percent Effect": -5.344}, {"smiles": "CN(Cc1nc2ccsc2c(=O)[nH]1)C[C@@H]1CCCN2CCCC[C@H]12", "Percent Effect": 9.481}, {"smiles": "Cc1noc([C@@H]2C[C@H]3OCC[C@H]3N(C(C)C)C2)n1.O=C(O)C(F)(F)F", "Percent Effect": 82.77}, {"smiles": "CC1(C)C(C(=O)NCCC2CN(Cc3c[nH]cn3)CCO2)C1(C)C", "note": "(stereo not drawn)", "Percent Effect": -1.625}, {"smiles": "Cc1cc(CN2CC[C@H]3OCC[C@@]3(C(=O)N3CCOCC3)C2)no1", "Percent Effect": 107.8}, {"smiles": "CCOCCN1CCO[C@H]2[C@H](OCc3ccccn3)CC[C@@H]21.O=C(O)C(F)(F)F.O=C(O)C(F)(F)F", "Percent Effect": 26.08}, {"smiles": "CCn1ccnc1CN1CCCN(C(=O)Cc2ccc(C)cc2)CC1", "Percent Effect": 110.8}, {"smiles": "CN(C)Cc1cncc2c1CCN(Cc1ccoc1)C2.Cl.Cl.Cl", "Percent Effect": 105}, {"smiles": "CC(C)N1CCc2c(CN(C)Cc3ccco3)cncc2C1.Cl.Cl.Cl", "Percent Effect": 5.952}, {"smiles": "O=C(N1CCCC1)N1C[C@@H]2CCNC[C@@H]21", "Percent Effect": -24.15}, {"smiles": "Cc1noc(C)c1CN1C(=O)[C@H]2CC[C@@H]1CN(Cc1ncc[nH]1)C2", "Percent Effect": -9.267}, {"smiles": "COCCn1cncc1CN1CCC(C(C)=O)(c2ccccc2)CC1", "Percent Effect": -9.89}, {"smiles": "Cc1ccnc(CC(C)N(C)Cc2ccc3c(c2)CCO3)c1", "note": "(stereo not drawn)", "Percent Effect": 8.665}, {"smiles": "O=C(O)C(F)(F)F.O=C(O)C(F)(F)F.c1ccc(N2CCC3(COCCN(Cc4cccs4)C3)C2)nc1", "note": "(stereo not drawn)", "Percent Effect": 103.3}, {"smiles": "CC[C@H]1CN2CC[C@H]1C[C@@H]2CNCc1ccc(OC(F)(F)F)cc1", "Percent Effect": -1.711}, {"smiles": "Cc1ccc(CN2CC3(CCN(C(=O)c4cccnc4)C3)C2)o1.O=C(O)C(F)(F)F.O=C(O)C(F)(F)F", "Percent Effect": 90.74}, {"smiles": "CCN1CCC12CCN(C(=O)c1cc(C)on1)C2.O=C(O)C(F)(F)F", "note": "(stereo not drawn)", "Percent Effect": -17.49}, {"smiles": "CCN1CCNC(=O)C12CCN(C(=O)c1ccccn1)CC2", "Percent Effect": 120}, {"smiles": "Clc1cc(CN2CCCN3CCCC3C2)c2ncccc2c1", "note": "(stereo not drawn)", "Percent Effect": -2.153}]}]}
